Measurements reported in PubChem BioAssay AID488941 (The Scripps Research Institute Molecular Screening Center, 2010).
The other results are listed elsewhere or left out. Unmarked numbers belong to inactive results.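 Rule for the calls: active = mean activation above a set limit taken from an earlier procaspase-7 screen; inactive = the rest.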

molecular target: Caspase-7 (Homo sapiens) (UniProt P55210); experiment: procaspase-7 activators, counter-screen for procaspase-3 activator project, biochemical, absorbance, triplicate, human (AID 488941); conditions: recombinant procaspase-7, Ac-DEVD-pNA absorbance; at 8.5 µM; stronger effect = higher value; asp23/198/206-to-Ala mutant, cannot self-cleave;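 note: 0% = DMSO wells and 100% = DMSO plus 5 µM procaspase-7 enzyme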
Sequence (P55210 whole entry D23A/D198A/D206A): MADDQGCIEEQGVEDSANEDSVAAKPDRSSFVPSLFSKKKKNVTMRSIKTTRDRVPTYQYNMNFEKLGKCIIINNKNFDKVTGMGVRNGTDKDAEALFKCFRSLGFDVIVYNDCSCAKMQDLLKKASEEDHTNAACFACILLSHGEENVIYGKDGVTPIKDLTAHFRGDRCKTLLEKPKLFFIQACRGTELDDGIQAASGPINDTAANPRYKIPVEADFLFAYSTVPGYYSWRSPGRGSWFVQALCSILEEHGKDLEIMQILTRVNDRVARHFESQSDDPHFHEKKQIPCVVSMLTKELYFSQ

SMILES | activation
COc1ccc2nc(Nc3nc4ccc(NC(C)=O)cc4s3)sc2c1 | -1.13%
COc1ccccc1NS(=O)(=O)c1ccc(C(=O)N2CCN(c3ccccc3O)CC2)cc1 | 0.45%
CCOc1ccc2nc(NCCNS(=O)(=O)c3ccccc3)c(C#N)cc2c1 | -21%
COC(=O)Cc1cc(=O)oc2c(C)c(O)ccc12 | -20.2%
CN1CCN(CCCNC(=O)c2ccc(/C=C3\Oc4ccccc4N(Cc4ccc(Cl)cc4)C3=O)cc2)CC1 | -19.9%
Cc1nn(C)cc1CNC(=O)Nc1ccc(Cl)cc1 | 1.34%
O=C(CCNS(=O)(=O)c1ccccc1C(F)(F)F)NCc1ccc2c(c1)OCO2 | 1.59%
Oc1ccccc1C1=NN(c2ccccc2)C(c2ccccc2)C1 (stereo unspecified) | -21.3%
COc1ccc(-c2sc3ccc(OC)cc3c2C#Cc2ccccn2)cc1 | 6.29%
COc1ccc(CCNC(=O)COC(=O)c2ccc[nH]c2=O)cc1 | 3.85%
COC(=O)c1cnc(Nc2cc(C)ccc2OC)c2ccccc12 | -21.2%
